# DRD3 antagonist: qHTS of D3 Dopamine Receptor Antagonist: qHTS; D(3) dopamine receptor (Homo sapiens), P35462; D3R cells, DiscoveRx beta-arrestin luminescence, antagonist mode; stronger effect = lower value; AID 652054, 2013; 360,000 compounds, 2.5% hits; max response, negative = inhibition, %; in the data active = max response below about -50%; inconclusive = no clear call, values can overlap the other calls; note: % is set by controls: 0 for no effect and ±100 for the full control effect
#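 Cells plated overnight at 1500 cells/well, then exposed to library compounds with dopamine controls for 90 minutes at 37 degrees C. DiscoveRx reagent added for 30–60 minutes at room temperature; luminescence read, quantitative HTS format.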
# RGS4 inhibitor: Inhibitors of Regulator of G Protein Signaling (RGS) 4: qHTS. Regulator of G-protein signaling 4 (Homo sapiens), P49798. Transcreener GDP fluorescence polarization, RGS4-accelerated GTP hydrolysis. Potency, µM (top dose mostly 114 µM), inactives show at the highest dose activity change, negative = inhibition, usual class: inhibitors. 390,000 compounds, 0.039% hits. AID 504845, 2011; note: potency is the fitted concentration of half-maximal effect; % is set by controls: 0 for no effect and ±100 for the full control effect; nearly all actives have a fitted effect of over 75% in size
#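 MLSMR compounds (23 nl, pin-transferred) preincubated 10 min at room temperature with a 500nM (2x) first reagent, then RGS4 at 900nM (2x) plus Transcreener GDP mix added; fluorescence polarization (620/688 nm) read before and after 90 min at 30 °C.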
# B2AR arrestin: qHTS assay of beta-arrestin-biased ligands of beta2-adrenergic receptor. 330,000 compounds, 0.02% hits. Potency, µM (highest dose often 46.1 µM), for inactives: at the highest dose activation, actives largely listed as activators. beta-arrestin recruitment to beta2AR, cell-based reporter. Beta-2 adrenergic receptor (Homo sapiens), P07550;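 note: potency is the fitted concentration of half-maximal effect; 0% = DMSO controls and full agonism = EC100 isoproterenol or metaproterenol; nearly all actives have a fitted effect of over 65% in size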
# PTHR1 agonist: qHTS for PTHR1 Agonists: Primary Screen; HEK293 GP2 PTHR1 cells, GloSensor cAMP luminescence, 1 h; Potency, µM (highest dose often 115 µM), for the others: at the top dose activation, usual class: activators; 410,000 compounds, 0.075% hits; AID 743266, 2014; note: potency is the fitted concentration of half-maximal effect; nearly all actives have a fitted effect of over 55% in size
# Target sequence (Q03431 whole entry, looked up): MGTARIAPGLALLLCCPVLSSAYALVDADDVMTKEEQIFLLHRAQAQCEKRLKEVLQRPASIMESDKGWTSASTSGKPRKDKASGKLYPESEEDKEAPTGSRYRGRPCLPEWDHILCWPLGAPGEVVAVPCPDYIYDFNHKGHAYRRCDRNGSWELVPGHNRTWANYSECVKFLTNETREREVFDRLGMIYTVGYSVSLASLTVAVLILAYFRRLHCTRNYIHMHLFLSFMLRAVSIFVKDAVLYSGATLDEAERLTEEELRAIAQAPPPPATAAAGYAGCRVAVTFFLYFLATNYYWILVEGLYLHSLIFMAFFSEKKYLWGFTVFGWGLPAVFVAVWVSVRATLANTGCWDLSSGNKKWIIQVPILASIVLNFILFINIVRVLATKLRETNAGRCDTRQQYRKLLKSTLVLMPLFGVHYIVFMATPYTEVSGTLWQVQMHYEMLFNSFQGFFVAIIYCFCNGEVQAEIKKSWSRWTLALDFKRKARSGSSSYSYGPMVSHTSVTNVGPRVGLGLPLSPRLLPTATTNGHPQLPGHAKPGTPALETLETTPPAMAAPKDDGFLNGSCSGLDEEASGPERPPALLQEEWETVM
#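 HEK-293-derived GP2 cells expressing PTHR1 and a GloSensor cAMP reporter, 3,000/well, plated overnight, given luciferin plus IBMX (each 0.5 mM as added) for 1 h at 37 °C, then compound for 1 h at 37 °C. Luminescence was read after 15 min at room temperature.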
# BRCA1 expr up: qHTS Assay to Identify Small Molecule Activators of BRCA1 Expression. 380,000 compounds, 1.1% hits. Potency, µM (top dose mostly 46.1 µM), inactives show at the top dose activation, most hits filed as activators. MCF7-BRCA1-FFLuc reporter, luminescence, 48 h; response scale: scaled: vehicle 0%, 10 µM genistein 100%; note: potency is the fitted concentration of half-maximal effect; nearly all actives have a fitted effect of over 80% in size
#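 MCF7-BRCA1-FFLuc cells, 2000/well in phenol-red-free MEM, attached 2 h then treated 48 h at 37 C. Luciferase luminescence read 15 min after reagent; normalized to genistein maximum activation (10microM) and DMSO, concentration-response fitted.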
# DRD3 agonist: qHTS of D3 Dopamine Receptor Agonist: qHTS | D(3) dopamine receptor (Homo sapiens), P35462 | D3R DiscoveRx beta-arrestin cells, luminescence, 90 min | max activation, % | 410,000 compounds, 0.58% hits | AID 652048, 2013; in the data active = max activation above about 30%; note: 0% is about no effect
#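 Agonist mode: compounds and dopamine controls were applied to plated cells for 90 min at 37 degrees C after an overnight attachment at 1500 cells/well. Luminescent read-out followed 30 - 60 minutes at room temperature with DiscoveRx detection reagent.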
# * hit, by the source's call; i = inactive; ? = inconclusive; . = no result given; ! = repeats disagree; [ ] = remark or other dose. Rows were chosen to be rich in hits. Some 3.7% of all compounds tested hit in one or more screens of this group. Unless noted, calls come from the whole dose curve; as a rule, active = well fitted curve in the direction sought with a large enough effect; inconclusive = small, poorly fitted or top-dose-only effect, or another doubt; inactive = no such curve, though single readings can be large; an effect the other way counts as inactive or inconclusive.
SMILES,DRD3 antagonist,RGS4 inhibitor,B2AR arrestin,PTHR1 agonist,BRCA1 expr up,DRD3 agonist
COc1ccc(OC)c(-c2nc(C(=O)NC3CCN(Cc4ccccc4)CC3)cc3c2[nH]c2ccccc23)c1,-125*,-21%,0%,-27%,-38%,-60
CCOC(=O)CN(C(=O)CSc1nnc2c(n1)[nH]c1ccc(F)cc12)c1ccccc1,-60*,-20%,-1%,-17%,-24%,-10
Cc1cc(C)nc(SCc2ccc([N+](=O)[O-])cc2)n1,2,6%,-1%,-22%,-1%,-3
CCOC1=C2[C@H](c3ccc(CC)cc3)N(S(=O)(=O)c3ccc(C)cc3)C[C@H]2n2c(=O)n(-c3ccccc3)c(=O)n2C1,?,.,.,i,-23%,-6
CCOC1=C2[C@@H](CN(S(=O)(=O)c3ccccc3C)[C@H]2c2ccc(Cl)cc2)[C@H]2C(=O)NC(=O)[C@H]2C1,-72*,.,.,-18%,-13%,-1
Cc1cc(NC(=O)CCS(=O)(=O)c2nc(-c3ccccc3)cc(C(F)(F)F)n2)no1,-25,-43%,0%,-19%,-94%,-17
COc1ccc(N2CCN(C(=O)CCc3ccccc3)CC2)cc1,-8,-35%,0%,i,-9%,-10
O=S1(=O)CCOC[C@H](c2ccccc2)N1Cc1cccc(Cl)c1,-59*,2%,-1%,-1%,0%,-13
COCCCN1C(=O)C(CC(=O)NCCCN(C)C)CC(C(=O)N2CCOCC2)=C1C (stereo not drawn),1,.,.,-14%,16%,95*
CCCS(=O)(=O)c1nc(S(=O)(=O)c2ccc(C)cc2)c(N2CCN(C)CC2)s1,-61*,17%,-1%,-19%,-32%,-17
CC(=O)N(Cc1c(C#N)c2ccccc2n1C)c1ccccc1,-1,-15%,0%,-6%[57.5 µM],-15%,-8
Cc1cc(OCc2cc(C(=O)N(C)C3CCOC3)no2)cc(C)c1Cl (stereo not drawn),-10,-25%,0%,-39%,2.8µM*,-12
O=C(N/N=C/c1ccc2ccccc2c1)c1ccc(COc2ccc3c(c2)CCC3)o1,-24,-33%,-1%,-12%[57.5 µM],2µM*,-9
O=C1C=CC2(O[C@H](c3ccccc3)[C@@H](c3ccccc3)O2)[C@H](Sc2ccccc2O)C1,-118*,?,.,-33%,-77%,-15
CN(C)S(=O)(=O)c1cccc(CNCC2COc3ccccc3O2)c1 (stereo not drawn),?,12%,0%,i,14%,31*
CN(C(=O)c1ccc(NC(=O)Cc2ccc(NC(=O)C3CCCN(C(=O)c4ccccc4)C3)cc2)cc1)C1CCCC1 (stereo not drawn),2,22%,.,-21%,8%,7
COc1cc(C(=O)NC(=S)NNC(=O)c2ccc3c(c2)OCO3)cc(OC)c1OC,11,-46%,-1%,-18%,-24%,30*
C=CS(=O)(=O)N(Cc1ccccc1Br)[C@H](CO)CC(C)C,-81*,5%,.,-10%,-51%,0
COc1cc(S(=O)(=O)N2CCCCCC2)ccc1Cl,-17,-40%,0%,i,0%,-1
FC(F)(F)c1cccc(N2CCN(CC3CC4C=CC3C4)CC2)c1 (stereo not drawn),-72*,-14%,0%,-29%,-3%,-23
CCN(C(=O)COc1ccc(C(C)=O)cc1)c1cccc2ccccc12,-72*,1%,0%,i,0%,-7
CCOC(=O)c1c[nH]c(=S)n(-c2ccccc2)c1=O,-11,15%,0%,i,-7%,30*
C=C1C(=O)[C@@]23[C@H](O)C[C@@H]4C(C)(C)CC[C@H](O)[C@]4(C)[C@@H]2C[C@H](O)[C@@H]1[C@H]3O,0,-48%,0%,-5%,-45%,-18
OC(COC(c1ccc(Cl)cc1)c1ccc(Cl)cc1)CN1CCc2ccccc2C1 (stereo not drawn),-56*,6%,-2%,-19%,-69%,-13
O=C(NCc1ccccc1)c1ccc2c(=O)n(CCCN3CCCC3=O)c(=S)[nH]c2c1,-52*,-27%,0%,-42%[57.5 µM],-8%,2
SMILES,DRD3 antagonist,RGS4 inhibitor,B2AR arrestin,PTHR1 agonist,BRCA1 expr up,DRD3 agonist
CN(C)/C=C1\Oc2ccc3ccccc3c2C1=O,-12,-8%,0%,-26%,7.1µM*,0
Cc1noc(C)c1COc1ccc(C(=O)Nc2ccccn2)cc1,-11,-6%,0%,-32%,41%,4
Cc1occc1C(=O)NNS(=O)(=O)c1ccc([N+](=O)[O-])cc1,9,-9%,0%,-23%,0%,19
CCCCCCCCCc1ccc(OCCOCCO)cc1,.,.,.,.,.,11
Cc1noc(/C=C/c2ccccc2F)c1S(=O)(=O)N1CCC(C(=O)NCC(C)c2ccccc2)CC1 (stereo not drawn),.,7%,.,-44%,.,0
O=C1C=C(c2ccc(Cl)c(C(F)(F)F)c2)C[C@@H](c2ccc(Cl)cc2)C1,0,3%,0%,-14%,-9%,-1
COC(=O)c1sc(NC(=O)COc2ccc(C)cc2)nc1C,21,9%,0%,-21%,36%,-4
CC1CC1c1ccc(/C=C(\C#N)C(=O)Nc2cc(Cl)ccc2Cl)o1 (stereo not drawn),12,1%,-1%,i,-49%,-4
O=c1c2c3c(sc2n(Cc2ccccc2F)c(=O)n1-c1ccc(Cl)cc1)CCCC3,.,-6%,.,-26%,5%,1
CCOCCCNc1nc(=S)[nH]c2cc(OC)c(OC)cc12,-27,?,0%,i,-24%,1
Cc1cc(C)cc(-n2c(SCC(=O)NCc3ccco3)nc3c([nH]c4ccccc43)c2=O)c1,.,-3%,.,i,-33%,0
CCOc1ccc(N(CC(=O)NC2CCCCCC2)S(=O)(=O)c2ccccc2)cc1,4,-7%,0%,-25%,-5%,-4
CCOC(=O)c1sc(N/N=C/c2cccc(C)c2)nc1C,7,6%,0%,i,2.8µM*,-1
C[C@H](CSC(=O)c1ccccc1)C(=O)N1C[C@@H](Sc2ccccc2)C[C@H]1C(=O)O,.,.,.,.,.,2
Cc1cc(C)c(C(O)c2ncc(-c3ccccc3F)[nH]2)c(C)c1 (stereo not drawn),-6,.,.,-3%,0%,-1
COc1ccc2cc(C[C@@H]3CC[C@@H](CO)O3)ccc2c1,11,8%,-1%,-25%,2.8µM*,-18
O=C(CSc1ccccn1)Nc1ccc2c(c1)OCCO2,-9,22%,0%,-28%,11µM*,-14
O=C(NCCN1CCN(C(=O)c2ccc(Br)cc2)CC1)c1ccc(Br)cc1,-98*,-1%,-1%,-23%,-2%,-24
c1ccc2c(c1)nc1n2CCN1CCNC1CCCCC1,0,-10%,3%,-8%,-25%,-1
O=C1c2cccnc2C(=O)N1Cc1ccc(F)cc1S(=O)(=O)NCc1ccco1,10,15%,0%,i,4%,2
O=C(/C=C/c1cccc([N+](=O)[O-])c1)c1ccc([N+](=O)[O-])o1,-137*,-114%,.,-23%,-17%,-63
Cc1cc(C)cc(Cn2cc(CN3CC(N4CCSCC4)CS3(=O)=O)nn2)c1 (stereo not drawn),-54*,.,.,3%,21%,-1
